From PubChem BioAssay AID1963822 (ICCB-Longwood Screening Facility, Harvard Medical School, 2024)
Where “and” joins values, the source holds several entries; their conditions need not be identical. Equal entries are not always repeated. The whole screen tested about 55,000 compounds, of which about 90 (0.2%) were called active. How the calls were made is not given here. Only a selection was taken, and actives are over-represented in it overall. The source holds several records for some structures; these can differ, active in one and inactive in another.

Assay: growth inhibitors of anaerobic choline-fed gram-negatives, minimal medium, absorbance (AID 1963822)
Settings: Gram-negative bacterium anaerobic choline minimal medium
[1] = measured here: choline growth z-score, timepoint 1, stronger effect = lower value

O=C1Nc2ccccc2Oc2cc(Cl)c(S(=O)(=O)N3CCCC3)cc21
z-score (stronger effect = lower value): 1.05 (inactive)
z-score [1]: -0.01

COc1ccc(-c2cc3nc(C)cc(N4CCOCC4)n3n2)cc1OC
z-score (stronger effect = lower value): 0.32 (inactive)
z-score [1]: -0.41

COc1ccc(C2N=C(Nc3ccc(C(C)C)cc3)Nc3nc(C)cc(=O)n32)cc1OC (configuration not stated)
z-score (stronger effect = lower value): 0.3 (inactive)
z-score [1]: -0.84

CCCN(C)S(=O)(=O)c1c(C)[nH]c(-c2nnc(C3CCC3)o2)c1C
z-score (stronger effect = lower value): 0.79 (inactive)
z-score [1]: 0.59

COc1cccc(C2Nc3ccc(Cl)cc3[C@H]3OCCC[C@@H]23)c1OC (some centres not stated)
z-score (stronger effect = lower value): 1.2 (inactive)
z-score [1]: 2.03

Cc1ccc(-c2cc(C(=O)N3CCN(C)CC3)no2)cc1C
z-score (stronger effect = lower value): -2.15 (inactive)
z-score [1]: -1.67

CCCC(=O)Nc1cccc(OCc2cc(=O)n3ccccc3n2)c1
z-score (stronger effect = lower value): 0.39 (inactive)
z-score [1]: 0.6

COc1ccc2cc3c(nc2c1)N(C(=O)c1ccc(OC)c(OC)c1)CC3
z-score (stronger effect = lower value): 0.77 (inactive)
z-score [1]: 0.04

COc1ccc(NC(=O)c2cccc(-c3nc(-c4ccc(F)cc4)no3)c2)cc1OC
z-score (stronger effect = lower value): -1 (inactive)
z-score [1]: -0.62

O=C(c1nnc(-c2ccc(S(=O)(=O)N3CCCC3)cc2)o1)N1CCCC1
z-score (stronger effect = lower value): 0.25 (inactive)
z-score [1]: 0.12

CC(C)c1nnc(-c2cc3ccccc3n2CC(=O)N(C(C)C)C(C)C)o1
z-score (stronger effect = lower value): -0.44 (inactive)
z-score [1]: 0.05

Clc1ccc(C(CNc2nn3cnnc3c3ccccc23)N2CCCCC2)cc1 (configuration not stated)
z-score (stronger effect = lower value): -0.12 (inactive)
z-score [1]: -0.1

CCc1nc(-c2ccc(C(=O)NCC(=O)Nc3ccc(Cl)cc3)cc2)no1
z-score (stronger effect = lower value): -0.03 (inactive)
z-score [1]: -0.94

COc1cccc(-c2nn(Cc3ccc(C)cc3)c(=O)c3noc(C)c23)c1
z-score (stronger effect = lower value): 1.18 (inactive)
z-score [1]: -0.21

COCC(=O)Nc1ccc(-c2nc3ccccc3s2)cc1
z-score (stronger effect = lower value): -0.9 (inactive)
z-score [1]: -0.43

O=C(NC1CCCc2ccccc21)c1ccc(-c2cc(N3CCOCC3)ncn2)cc1 (configuration not stated)
z-score (stronger effect = lower value): 0.49 (inactive)
z-score [1]: -1.29

O=S(=O)(c1ccc2c(c1)-c1oncc1CO2)N1CCN(C(c2ccccc2)c2ccccc2)CC1
z-score (stronger effect = lower value): 0 (inactive)
z-score [1]: -0.77

Cc1noc2c1C(c1ccc(Cl)cc1)C1=C(CC(c3ccc(O)cc3)CC1=O)N2 (configuration not stated)
z-score (stronger effect = lower value): -1.06 (inactive)
z-score [1]: 0.58

CN1CCC[C@@H]1CCO[C@](C)(c1ccccc1)c1ccc(Cl)cc1
z-score (stronger effect = lower value): -1.24 (inactive) and -1.63 (active) and 0.92 (inactive)
z-score [1]: 0.36 and -2.85 and -1.59

CCN1CCN(C(=O)c2cc(C)n(CCN3CCCC3)c2C)CC1
z-score (stronger effect = lower value): -1.12 (inactive)
z-score [1]: -1.13

Cc1ccc(C2C3=C(CCCC3=O)Nc3ccccc3N2C(=O)c2ccccc2)cc1 (configuration not stated)
z-score (stronger effect = lower value): -0.78 (inactive)
z-score [1]: 0.3

O=C(Nc1ccccc1F)C1CC(=O)N(CCc2c[nH]c3ccc(F)cc23)C1 (configuration not stated)
z-score (stronger effect = lower value): -0.07 (inactive)
z-score [1]: 0.17

O=C(Cn1nc2n(CCc3ccccc3)c(=O)c3ccccc3n2c1=O)NCc1ccccc1Cl
z-score (stronger effect = lower value): 0.2 (inactive)
z-score [1]: 0.39

Cc1ccc(/C=C/c2nn3c(-c4ccoc4C)nnc3s2)cc1C
z-score (stronger effect = lower value): -0.03 (inactive)
z-score [1]: 0.36

Cc1ccc(/C=C/c2nc(-c3ccc4c(c3)[nH]c(=O)c(=O)n4C(C)C)no2)cc1
z-score (stronger effect = lower value): 0.12 (inactive)
z-score [1]: -0.05

COc1ccc(CN2CCCC2c2cc(C)on2)cc1CN1CCOCC1 (configuration not stated)
z-score (stronger effect = lower value): -1.52 (inactive)
z-score [1]: -0.66
